± gives the standard deviation.
Experiments:
[1] = test system: MILI (PIWIL2) piRISC loaded with L1MC piRNA (26 nt); assay: pre-steady-state target cleavage rate (min^-1); guide: L1MC piRNA 5'p-UAACUAAAUACUAUGCAAGCUGUAGG; higher = faster piRNA-guided slicing of the target
Procedure, shortened: (§1)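 The pre-steady-state cleavage rate was obtained by Cleave-'n-Seq with a burst-and-steady-state fit. A transcribed, DNA-blocked target RNA library (0.1 nM) was mixed with 1 nM active affinity-purified piRISC carrying one synthetic guide, with or without 500 nM GTSF1 partner protein, in HEPES–potassium acetate buffer at 33 °C for 0–8 or 0–960 min. Uncleaved targets were sequenced and normalised to depth and to weakly complementary targets, with three trials pooled and k3 capped at 0.0001 min^-1.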

[2] = test system: EfPiwi piRISC loaded with L1MC piRNA (26 nt); assay: pre-steady-state target cleavage rate (min^-1); auxiliary factor: 500 nM Ephydatia muelleri Gtsf1; guide: L1MC piRNA 5'p-UAACUAAAUACUAUGCAAGCUGUAGG; MIWI and MILI are mouse PIWI proteins and EfPiwi is from a freshwater sponge; tags in brackets are library labels; higher = faster piRNA-guided slicing of the target
Procedure, shortened: as §1

[3] = auxiliary factor: 500 nM mouse GTSF1
[4] = auxiliary factor: none (no GTSF1)

UCCUGCUACAGCUUGCAAAGUAUUAAGUUA
pre-steady-state target cleavage rate [1, 3]: 0.146 ± 0.019
pre-steady-state target cleavage rate [1, 4]: 0.00367 ± 0.0025
pre-steady-state target cleavage rate [2]: 0.00445 ± 0.0021

UCCUGGAUGAGCUUGCAUAGUUUUUAGUUA
pre-steady-state target cleavage rate [1, 3]: 0.0248 ± 0.0073
pre-steady-state target cleavage rate [1, 4]: 0.00471 ± 0.0024
pre-steady-state target cleavage rate [2]: 0.00485 ± 0.002

UCCUGGUACAGCAUUGCAUAGUAUUUAGUUA
pre-steady-state target cleavage rate [1, 3]: 0.257 ± 0.039
pre-steady-state target cleavage rate [1, 4]: 0.0159 ± 0.0049
pre-steady-state target cleavage rate [2]: 0.0107 ± 0.004

UCCUGCUACAGCUAGCAUAGUAAUUAGUUA
pre-steady-state target cleavage rate [1, 3]: 0.284 ± 0.026
pre-steady-state target cleavage rate [1, 4]: 0.0047 ± 0.003
pre-steady-state target cleavage rate [2]: 0.00598 ± 0.0018

UCCUCCUACACCUUGCAUAGUAUAUAGUUA
pre-steady-state target cleavage rate [1, 3]: 0.199 ± 0.028
pre-steady-state target cleavage rate [1, 4]: 0.00295 ± 0.0027
pre-steady-state target cleavage rate [2]: 0.00711 ± 0.0039

UCCUGGUACAGCUUGCAUAGUAUAUUGUUA
pre-steady-state target cleavage rate [1, 3]: 0.146 ± 0.042
pre-steady-state target cleavage rate [1, 4]: 0.00411 ± 0.0035
pre-steady-state target cleavage rate [2]: 0.00333 ± 0.0026

UCCUGGAUGAGCUUGCGUAGUAUUUAGUUA
pre-steady-state target cleavage rate [1, 3]: 0.119 ± 0.016
pre-steady-state target cleavage rate [1, 4]: 0.0108 ± 0.0025
pre-steady-state target cleavage rate [2]: 0.00425 ± 0.0038

UCCUGGUACAGCUUGCAUAGUAUUUAGAUUA
pre-steady-state target cleavage rate [1, 3]: 0.131 ± 0.04
pre-steady-state target cleavage rate [1, 4]: 0.00728 ± 0.0036
pre-steady-state target cleavage rate [2]: 0.00491 ± 0.0025

UCCUCCUACAGCUUGCAUAGUAUUAAGUUA
pre-steady-state target cleavage rate [1, 3]: 0.178 ± 0.026
pre-steady-state target cleavage rate [1, 4]: 0.00415 ± 0.0024
pre-steady-state target cleavage rate [2]: 0.00589 ± 0.0029

UCCUGCUACACUUGCAUAGUAUUUAGUUA
pre-steady-state target cleavage rate [1, 3]: 0.268 ± 0.021
pre-steady-state target cleavage rate [1, 4]: 0.00611 ± 0.0023
pre-steady-state target cleavage rate [2]: 0.00903 ± 0.0027

UCCUCCUACAGCUUGCAUAGUGUUUAGUUA
pre-steady-state target cleavage rate [1, 3]: 0.211 ± 0.017
pre-steady-state target cleavage rate [1, 4]: 0.00543 ± 0.0025
pre-steady-state target cleavage rate [2]: 0.0149 ± 0.0041

UCCUGCUACACCAUGCAUAGUAUUUAGUUA
pre-steady-state target cleavage rate [1, 3]: 0.223 ± 0.015
pre-steady-state target cleavage rate [1, 4]: 0.00794 ± 0.0027
pre-steady-state target cleavage rate [2]: 0.00582 ± 0.003

UCCUGCUACAGCUUGCAUAGGUAUUUAGUUA
pre-steady-state target cleavage rate [1, 3]: 0.00815 ± 0.0047
pre-steady-state target cleavage rate [1, 4]: 0.00421 ± 0.0024
pre-steady-state target cleavage rate [2]: 0.00304 ± 0.0019

UCCUCGUACAGCUUGCAUAGUAUUAAGUUA
pre-steady-state target cleavage rate [1, 3]: 0.214 ± 0.022
pre-steady-state target cleavage rate [1, 4]: 0.00547 ± 0.0019
pre-steady-state target cleavage rate [2]: 0.00547 ± 0.0018

UCCUGCUACAGCUUACAUAGUAUUUAGUUA
pre-steady-state target cleavage rate [1, 3]: 0.274 ± 0.026
pre-steady-state target cleavage rate [1, 4]: 0.00609 ± 0.0025
pre-steady-state target cleavage rate [2]: 0.0151 ± 0.0038

UCCUCCUAAGCUUGCAUAGUAUUUAGUUA
pre-steady-state target cleavage rate [1, 3]: 0.23 ± 0.015
pre-steady-state target cleavage rate [1, 4]: 0.00512 ± 0.002
pre-steady-state target cleavage rate [2]: 0.0155 ± 0.0059

UCCUCCUACAGCUUGCAUAGUAUAUUGUUA
pre-steady-state target cleavage rate [1, 3]: 0.128 ± 0.019
pre-steady-state target cleavage rate [1, 4]: 0.00269 ± 0.0025
pre-steady-state target cleavage rate [2]: 0.00489 ± 0.003

UCCUCCUACAGCAUGCAUAGUUUUUAGUUA
pre-steady-state target cleavage rate [1, 3]: 0.0554 ± 0.01
pre-steady-state target cleavage rate [1, 4]: 0.00447 ± 0.002
pre-steady-state target cleavage rate [2]: 0.00379 ± 0.0028

UCCUCCUACAGCUUGCUUAGUAAUUAGUUA
pre-steady-state target cleavage rate [1, 3]: 0.24 ± 0.015
pre-steady-state target cleavage rate [1, 4]: 0.00424 ± 0.0021
pre-steady-state target cleavage rate [2]: 0.0113 ± 0.0049

UCCUGGAUCUGGUUGCAUAGUAUUUAGUUA
pre-steady-state target cleavage rate [1, 3]: 0.158 ± 0.014
pre-steady-state target cleavage rate [1, 4]: 0.0105 ± 0.0029
pre-steady-state target cleavage rate [2]: 0.0604 ± 0.015

UCCUGGAUGAGGAUGCAUAGUAUUUAGUUA
pre-steady-state target cleavage rate [1, 3]: 0.103 ± 0.017
pre-steady-state target cleavage rate [1, 4]: 0.00665 ± 0.0021
pre-steady-state target cleavage rate [2]: 0.00336 ± 0.0024

UCCUGCUACAGCUUGCAUAGUAUUUAAGUUA
pre-steady-state target cleavage rate [1, 3]: 0.365 ± 0.043
pre-steady-state target cleavage rate [1, 4]: 0.00882 ± 0.0027
pre-steady-state target cleavage rate [2]: 0.00777 ± 0.0034

UCCUCCUACAGCUUGGAAAGUAUUUAGUUA
pre-steady-state target cleavage rate [1, 3]: 0.141 ± 0.014
pre-steady-state target cleavage rate [1, 4]: 0.00715 ± 0.0023
pre-steady-state target cleavage rate [2]: 0.0615 ± 0.013

UCCUGGAUGUCCUUGCCUAGUAUUUAGUUA
pre-steady-state target cleavage rate [1, 3]: 0.0522 ± 0.0084
pre-steady-state target cleavage rate [1, 4]: 0.00452 ± 0.002
pre-steady-state target cleavage rate [2]: 0.00345 ± 0.002

UCCUCGUACAGCUUGCAAAGUAUUUAGUUA
pre-steady-state target cleavage rate [1, 3]: 0.149 ± 0.01
pre-steady-state target cleavage rate [1, 4]: 0.00953 ± 0.0024
pre-steady-state target cleavage rate [2]: 0.143 ± 0.032

UCCUCCAUCAGCUUGCAUAGUAUUUAGUAA
pre-steady-state target cleavage rate [1, 3]: 0.165 ± 0.024
pre-steady-state target cleavage rate [1, 4]: 0.00315 ± 0.0022
pre-steady-state target cleavage rate [2]: 0.00678 ± 0.003

UCCUGGUACAGCUUGCAUAGUUUUUAGUAA
pre-steady-state target cleavage rate [1, 3]: 0.0656 ± 0.014
pre-steady-state target cleavage rate [1, 4]: 0.00501 ± 0.0027
pre-steady-state target cleavage rate [2]: 0.00728 ± 0.0027

UCCUGGUACAGCUCUGCAUAGUAUUUAGUUA
pre-steady-state target cleavage rate [1, 3]: 0.243 ± 0.018
pre-steady-state target cleavage rate [1, 4]: 0.00792 ± 0.0029
pre-steady-state target cleavage rate [2]: 0.0139 ± 0.0042

UCCUGGAUGUCCUUGCAUAGUAUUUAAGUUA
pre-steady-state target cleavage rate [1, 3]: 0.173 ± 0.023
pre-steady-state target cleavage rate [1, 4]: 0.00879 ± 0.0027
pre-steady-state target cleavage rate [2]: 0.0217 ± 0.0093

UCCUGGUAGAGGUUGCAUAGUAUUUAGUUA
pre-steady-state target cleavage rate [1, 3]: 0.185 ± 0.024
pre-steady-state target cleavage rate [1, 4]: 0.0103 ± 0.0031
pre-steady-state target cleavage rate [2]: 0.00483 ± 0.0034

UCCUCCUAGUGCUUGCAUAGUAUUUAGUUA
pre-steady-state target cleavage rate [1, 3]: 0.164 ± 0.018
pre-steady-state target cleavage rate [1, 4]: 0.00418 ± 0.0018
pre-steady-state target cleavage rate [2]: 0.00928 ± 0.0031

UCCUCCUACAGGUUGCAUAGUAUAUAGUUA
pre-steady-state target cleavage rate [1, 3]: 0.219 ± 0.022
pre-steady-state target cleavage rate [1, 4]: 0.00587 ± 0.0019
pre-steady-state target cleavage rate [2]: 0.0129 ± 0.0046

UCCUCCUACAGCUCUGCAUAGUAUUUAGUUA
pre-steady-state target cleavage rate [1, 3]: 0.276 ± 0.014
pre-steady-state target cleavage rate [1, 4]: 0.00692 ± 0.0018
pre-steady-state target cleavage rate [2]: 0.0445 ± 0.014

UCCUGCUACAGCUAGCUUAGUAUUUAGUUA
pre-steady-state target cleavage rate [1, 3]: 0.227 ± 0.018
pre-steady-state target cleavage rate [1, 4]: 0.00468 ± 0.0023
pre-steady-state target cleavage rate [2]: 0.00973 ± 0.0029

UCCUGGAUGUCCCUUGCAUAGUAUUUAGUUA
pre-steady-state target cleavage rate [1, 3]: 0.116 ± 0.021
pre-steady-state target cleavage rate [1, 4]: 0.00815 ± 0.0024
pre-steady-state target cleavage rate [2]: 0.00608 ± 0.0026

UCCUCGAACAGCUUGCAUAGUAUUUAGUUA
pre-steady-state target cleavage rate [1, 3]: 0.3 ± 0.017
pre-steady-state target cleavage rate [1, 4]: 0.00922 ± 0.0026
pre-steady-state target cleavage rate [2]: 0.198 ± 0.038

UCCUGGAACAGCUUGCAUAGUAUUAAGUUA
pre-steady-state target cleavage rate [1, 3]: 0.212 ± 0.024
pre-steady-state target cleavage rate [1, 4]: 0.00457 ± 0.0019
pre-steady-state target cleavage rate [2]: 0.00549 ± 0.0022

UCCUCCUACACUUGCAUAGUAUUUAGUUA
pre-steady-state target cleavage rate [1, 3]: 0.248 ± 0.016
pre-steady-state target cleavage rate [1, 4]: 0.00564 ± 0.002
pre-steady-state target cleavage rate [2]: 0.049 ± 0.015

UCCUGGUACAGCUGCAUAGUAUUUAGUUA
pre-steady-state target cleavage rate [1, 3]: 0.23 ± 0.016
pre-steady-state target cleavage rate [1, 4]: 0.0103 ± 0.0029
pre-steady-state target cleavage rate [2]: 0.00843 ± 0.0034

UCCUGGUAGAGCUUGGAUAGUAUUUAGUUA
pre-steady-state target cleavage rate [1, 3]: 0.15 ± 0.0091
pre-steady-state target cleavage rate [1, 4]: 0.00624 ± 0.0029
pre-steady-state target cleavage rate [2]: 0.004 ± 0.0023

UCCUGGAUCAGCAUGCAUAGUUUUUAGUUA
pre-steady-state target cleavage rate [1, 3]: 0.0257 ± 0.0092
pre-steady-state target cleavage rate [1, 4]: 0.00668 ± 0.0023
pre-steady-state target cleavage rate [2]: 0.00291 ± 0.0027

UCCUGCUACAGUUGCAUAGUAUUUAGUUA
pre-steady-state target cleavage rate [1, 3]: 0.256 ± 0.019
pre-steady-state target cleavage rate [1, 4]: 0.0103 ± 0.0022
pre-steady-state target cleavage rate [2]: 0.0766 ± 0.022

UCCUGGAUGUGGUUGCAUAGUAUUUAGUUA
pre-steady-state target cleavage rate [1, 3]: 0.163 ± 0.022
pre-steady-state target cleavage rate [1, 4]: 0.0112 ± 0.0031
pre-steady-state target cleavage rate [2]: 0.00426 ± 0.0039

UCCUGGAUGUCCUCGCAUAGUAUUUAGUUA
pre-steady-state target cleavage rate [1, 3]: 0.0711 ± 0.01
pre-steady-state target cleavage rate [1, 4]: 0.00777 ± 0.0022
pre-steady-state target cleavage rate [2]: 0.00388 ± 0.0033

UCCUCCUACAGCUUGCAUUGUAUUUAGUUA
pre-steady-state target cleavage rate [1, 3]: 0.222 ± 0.014
pre-steady-state target cleavage rate [1, 4]: 0.00744 ± 0.0019
pre-steady-state target cleavage rate [2]: 0.0211 ± 0.0059

UCCUGCUACAGCUUCGCAUAGUAUUUAGUUA
pre-steady-state target cleavage rate [1, 3]: 0.268 ± 0.019
pre-steady-state target cleavage rate [1, 4]: 0.00637 ± 0.0021
pre-steady-state target cleavage rate [2]: 0.0225 ± 0.0071

UCCUGGUACAGCUUGCAGAGUAUUUAGUUA
pre-steady-state target cleavage rate [1, 3]: 0.121 ± 0.026
pre-steady-state target cleavage rate [1, 4]: 0.00836 ± 0.0028
pre-steady-state target cleavage rate [2]: 0.00371 ± 0.0027

UCCUGCUACAGCUAGCAUUGUAUUUAGUUA
pre-steady-state target cleavage rate [1, 3]: 0.225 ± 0.019
pre-steady-state target cleavage rate [1, 4]: 0.007 ± 0.0024
pre-steady-state target cleavage rate [2]: 0.00762 ± 0.0028

UCCUCGUACAGCUUGCAUUGUAUUUAGUUA
pre-steady-state target cleavage rate [1, 3]: 0.223 ± 0.011
pre-steady-state target cleavage rate [1, 4]: 0.00719 ± 0.0021
pre-steady-state target cleavage rate [2]: 0.0163 ± 0.004

UCCUGGAACAGCUUGCUAAGUAUUUAGUUA
pre-steady-state target cleavage rate [1, 3]: 0.129 ± 0.015
pre-steady-state target cleavage rate [1, 4]: 0.00361 ± 0.0028
pre-steady-state target cleavage rate [2]: 0.00374 ± 0.0032

UCCUGCUACAGCUGCAUAGUAUUUAGUUA
pre-steady-state target cleavage rate [1, 3]: 0.271 ± 0.02
pre-steady-state target cleavage rate [1, 4]: 0.00665 ± 0.0026
pre-steady-state target cleavage rate [2]: 0.0102 ± 0.0026

Reference: the supplement of paper PMC10338343
